This experiment in a line: growth inhibition of WT strain, primary screen, mitochondrial fusion inhibitor project, WT and mutant strains, chemical genetic (AID 1362). The following applies: mitochondrial fusion phenotypic screen, at 10 µM.
The mark [1] stands for this setting: WT strain, growth inhibition, stronger effect = higher value.

This note sets out measurements from PubChem BioAssay AID1362 (SRMLSC, 2008).

Each structure is given as a SMILES string. Among all 190,000 compounds or so, about 4,000 (2.1%) were called active. Cut-off read from the data, not from the text of the source: active = inhibition above about 58%; inactive = the rest, inconclusive results apart; tested in S. cerevisiae. The full list was thinned out, with actives kept by preference.

As to `CC(=O)NC(NC(=S)Nc1c(C)n(C)n(-c2ccccc2)c1=O)C(Cl)(Cl)Cl` (centres undefined), the inhibition runs as follows: under setting [1], 15.8% (inactive); (mutant strain inhibition) 0.58%.

Consider `O=C(NC(=S)Nc1cccc(-c2ccc(CO)o2)c1)c1cccs1`, for which the inhibition was 6.13% (inactive) under setting [1] and 12.3% (mutant strain inhibition).

`O=C(Nc1cccc(O)c1)c1ccc(C(=O)c2ccccc2)o1`: the inhibition runs as follows: under setting [1], -18.9% (inactive); (mutant strain inhibition) 0.34%.

Turning to `COCCN(C(=O)c1ccco1)c1nnc(-c2ccc(OC)cc2)s1`, the inhibition runs as follows: under setting [1], -4.3% (inactive); (mutant strain inhibition) -8.85%.

Consider `Cc1cc(C)cc(C(=O)NC2C(=O)N3C(C(=O)O)=C(CSc4nnc(C)s4)CSC23)c1` (centres undefined), for which the inhibition by setting is: under setting [1], 4% (inactive); (mutant strain inhibition) -0.51%.

In the case of `CCn1nccc1C(=O)Nc1ccc(Cl)c(Cl)c1`, the inhibition is, setting by setting: under setting [1], 27.7% (inactive); (mutant strain inhibition) 28.1%.

Turning to `Cc1cc(C)c2[nH]c(=O)c(CN(Cc3ccccc3)C(=S)NCCCN(C)C)cc2c1`, the inhibition by setting is: under setting [1], -2.4% (inactive); (mutant strain inhibition) 16.4%.

In the case of `CCOC(=O)Cc1csc(NC(=O)CSc2ccc(Br)cc2)n1`, the inhibition runs as follows: under setting [1], 31.2% (inactive); (mutant strain inhibition) 25.6%.

With `CCOc1ccccc1Oc1cn[nH]c1-c1ccc(OC)cc1O`, the inhibition was 61.8% (active) under setting [1] and 25.6% (mutant strain inhibition).

`CC1(C)C2CCC1(C)C(OC(=O)c1ccc(O)cc1)C2` (centres undefined): the inhibition runs as follows: under setting [1], 94.2% (active); (mutant strain inhibition) 81.9%.

Turning to `CC1=CC2=NC(=O)CC(C)(C(=O)N(CC(=O)NC(C)(C)C)Cc3ccccc3)N2C=C1` (centres undefined), the inhibition under setting [1] was -18.1% (inactive) and the inhibition (mutant strain inhibition) came out at -9.57%.

`COc1cccc(-c2nc(S(=O)(=O)c3ccccc3)c(N3CCOCC3)o2)c1`: the inhibition under setting [1] is -12% (inactive) and the inhibition (mutant strain inhibition) is -5.11%.

With `COc1ccc(CS(=O)/C(Cl)=C(/Cl)C(=O)Nc2ccc(OC)nc2)cc1` (centres undefined), the inhibition was 80% (inactive) under setting [1] and 83.5% (mutant strain inhibition).

Consider `N/C(=N\OC(=O)Nc1ccc(Cl)c(Cl)c1)c1ncc(C(F)(F)F)cc1Cl`, for which the inhibition was 80.3% (active) under setting [1] and 78.5% (mutant strain inhibition).

As for `O=[N+]([O-])c1ccc(Sc2n[nH]c(-c3ccco3)n2)nc1`, the inhibition is -3.94% (inactive) under setting [1] and -1.1% (mutant strain inhibition).

As for `O=C(Nc1ccon1)c1sc2ccccc2c1Cl`, the inhibition is, setting by setting: under setting [1], 3.3% (inactive); (mutant strain inhibition) 0.77%.

On to `C=CCOc1c(CNn2cn[nH]c2=S)cccc1OC`, for which the inhibition is -4.69% (inactive) under setting [1] and -6.27% (mutant strain inhibition).

Turning to `COCCNC(=O)c1ccc(-n2c(SCc3cccnc3)nc3ccccc3c2=O)cc1`, the inhibition under setting [1] is -8.55% (inactive) and the inhibition (mutant strain inhibition) stood at -7.82%.

For `O=S1(=O)CC/C(=N\Nc2ccc(F)cc2)c2ccsc21`, the inhibition under setting [1] is 26.2% (inactive) and the inhibition (mutant strain inhibition) came to 34.7%.

Consider `Cc1nnc(CN(C)Cc2cn[nH]c2-c2ccc(-c3ccccc3)cc2)o1`, for which the inhibition under setting [1] is 6.53% (inactive) and the inhibition (mutant strain inhibition) is -1.49%.

For `COCCCNC(=S)N(Cc1ccccc1)Cc1ccc(F)cc1`, the inhibition reads like this: under setting [1], 31.2% (inactive); (mutant strain inhibition) 41.6%.

For the compound `CNC(=O)CN1C(=O)c2ccccc2S1(=O)=O`, the inhibition by setting is: under setting [1], 12.2% (inactive); (mutant strain inhibition) -7.85%.

Consider `Cc1nc(N2CCN(c3ccccn3)CC2)c2c(C)c(C(=O)Nc3ccc(F)cc3)sc2n1`, for which the inhibition was 38.7% (inactive) under setting [1] and 11.3% (mutant strain inhibition).

Regarding `O=C1COc2ccc(NC(=O)N3CCN(c4ccc(F)cc4)CC3)cc2N1`, the inhibition is 74.7% (active) under setting [1] and 0.98% (mutant strain inhibition).

For the compound `CCOC(=O)/C(=C\c1ccc([N+](=O)[O-])cc1)C(=O)c1cc(C(C)=O)c(Nc2ccccc2)s1`, the inhibition is, setting by setting: under setting [1], 84.2% (active); (mutant strain inhibition) 50.2%.

Regarding `COCCNC(=O)CCCn1c(=O)c2ccccc2n(Cc2cccc([N+](=O)[O-])c2)c1=O`, the inhibition runs as follows: under setting [1], 5.52% (inactive); (mutant strain inhibition) 6.42%.

Take `CCCCCCCCn1c2c(c(=N)c3c1CCC3)CCCC2`: the inhibition was 80.6% (active) under setting [1] and 77.5% (mutant strain inhibition).

Take `O=C(Nc1ccnc(-c2ccncc2)n1)c1cccs1`: the inhibition is, setting by setting: under setting [1], -10.3% (inactive); (mutant strain inhibition) 11%.

On to `O=C(CCn1ccc([N+](=O)[O-])n1)Nc1nccs1`, for which the inhibition reads like this: under setting [1], -14.4% (inactive); (mutant strain inhibition) 2.54%.

Turning to `COC(=O)c1ccc(NC(=O)c2ccccc2NS(=O)(=O)c2ccccc2)cc1`, the inhibition is 6.94% (inactive) under setting [1] and 15.7% (mutant strain inhibition).

For `CC(=O)N/N=C(\C)c1ccc(Br)cc1Br`, the inhibition reads like this: under setting [1], 13.2% (inactive); (mutant strain inhibition) 10.1%.

For the compound `COc1ccc(NC(C)=O)cc1NC(=O)CN1CCN(c2ccccn2)CC1`, the inhibition was -13.6% (inactive) under setting [1] and -9.7% (mutant strain inhibition).

Consider `COCCn1c(Cc2cccn2C)nnc1SCC(=O)Nc1nccs1`, for which the inhibition is 1.47% (inactive) under setting [1] and 4.94% (mutant strain inhibition).

Regarding `COCCN(C(=S)Nc1ccccc1OC)C1CCN(C(C)C)CC1`, the inhibition by setting is: under setting [1], -3.78% (inactive); (mutant strain inhibition) -1.71%.

In the case of `CCC(C)(C)NC(=O)CN(C(=O)CCC(=O)Nc1cc(C)ccn1)c1ccc2c(c1)OCCO2`, the inhibition under setting [1] is 3.35% (inactive) and the inhibition (mutant strain inhibition) is -3.2%.

As to `CN(C)c1ccc(/C=N/Nc2cc(N3CCOCC3)nc(N3CCOCC3)n2)cc1`, the inhibition is, setting by setting: under setting [1], 2.15% (inactive); (mutant strain inhibition) -1.62%.

As to `CCCCn1c(=S)[nH]c2ccccc2c1=O`, the inhibition is, setting by setting: under setting [1], 4.59% (inactive); (mutant strain inhibition) 8.61%.

Turning to `O=C(COc1ccc(Cl)cc1)N1CCN(c2cccc(C(F)(F)F)c2)CC1`, the inhibition under setting [1] was 59.2% (active) and the inhibition (mutant strain inhibition) is 27.3%.

`CC(CO)NCC12CC3CC(CC(C3)C1)C2` (centres undefined): the inhibition by setting is: under setting [1], -17.6% (inactive); (mutant strain inhibition) -8.59%.

Regarding `CCCOc1ccc(N/C=C/C(=O)C(C)(C)C)cc1`, the inhibition is, setting by setting: under setting [1], -11.3% (inactive); (mutant strain inhibition) -8.28%.

In the case of `Nc1ccc(Nc2ccccc2)cc1`, the inhibition by setting is: under setting [1], 74.9% (active); (mutant strain inhibition) 46%.

In the case of `O=[N+]([O-])c1ccc(Oc2ccc(F)cc2Br)c2ccncc12`, the inhibition under setting [1] is 68.7% (active) and the inhibition (mutant strain inhibition) is 58.1%.

The inhibition is the relative decrease from the control value, in per cent.
